# From PMC5540273 (PLoS ONE, 2017)
# Assays:
# Conditions in all cases: concentration: 1 μM, replicates: in singlicate; n = 1
# [1] = system: MARK3
# [2] = system: MARK4
# [3] = system: MAST1
# [4] = system: T1, MEK1
# T1 construct: gene MAP2K1
# [5] = system: T2, MEK2
# T2 construct: gene MAP2K2
# [6] = system: T3, MEK3
# T3 construct: gene MAP2K3
# [7] = system: T4, MEK4
# T4 construct: gene MAP2K4
# [8] = system: T5, MEK5
# T5 construct: gene MAP2K5
# [9] = system: T6, MEK6
# T6 construct: gene MAP2K6
# [10] = system: MELK
# [11] = system: MERTK
# [12] = system: MET
# [13] = system: T7, MINK
# T7 construct: gene MINK1
# [14] = system: MKK7
# [15] = system: MKNK1
# [16] = system: MKNK2
# [17] = system: T8, MLCK
# T8 construct: gene MYLK3
# [18] = system: T9, MLK1
# T9 construct: gene MAP3K9
# [19] = system: MLK2
# [20] = system: MLK3
# 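Note: KINOMEscan kinase panel screen.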
SMILES,%Inh [1],%Inh [2],%Inh [3],%Inh [4],%Inh [5],%Inh [6],%Inh [7],%Inh [8],%Inh [9],%Inh [10],%Inh [11],%Inh [12],%Inh [13],%Inh [14],%Inh [15],%Inh [16],%Inh [17],%Inh [18],%Inh [19],%Inh [20]
CSc1ccc(NC2=C(c3ccccc3Cl)C(=O)NC2=O)cc1 [SB-342411],0%,13%,0%,14%,3%,0%,0%,5%,76%,4%,0%,0%,2%,39%,100%,0%,0%,9%,0%,4%
CNc1nccc(-c2c(-c3ccc(F)cc3)ncn2C2CCN(C)CC2)n1 [SB-222903],18%,16%,10%,8%,26%,1%,0%,37%,0%,0%,0%,6%,43%,0%,0%,0%,0%,0%,31%,0%
Cl.O=S(=O)(c1cccc(F)c1)c1ccc(Nc2ncnc3cc(Br)sc23)cc1Cl [GSK306886],0%,1%,0%,0%,6%,0%,22%,26%,38%,0%,37%,0%,0%,0%,11%,11%,0%,0%,0%,2%
CCC(CC)(CC)n1cnc2c(N)ncnc21 [SKF-97620],34%,37%,32%,10%,21%,36%,43%,45%,14%,0%,40%,0%,15%,0%,0%,10%,0%,0%,3%,1%
Fc1cccc(COc2ccc(Nc3ncnc4cc[nH]c34)cc2Cl)c1,9%,0%,65%,12%,21%,18%,20%,47%,0%,6%,0%,8%,34%,0%,19%,10%,0%,9%,0%,32%
Clc1ccc(-c2cc(-c3c[nH]nc3-c3ccccn3)ccn2)cc1 [GW681251],0%,0%,0%,39%,0%,0%,2%,0%,0%,40%,27%,0%,78%,30%,0%,3%,0%,0%,0%,0%
Nc1nccc2scc(-c3ccc4c(c3)CCN4C(=O)Cc3cc(F)ccc3F)c12 [GSK2587663],4%,0%,9%,0%,0%,0%,5%,67%,0%,0%,0%,0%,18%,0%,0%,4%,4%,0%,0%,15%
c1ccc(-c2ccc3c(-c4ccnc(Nc5ccc6c(c5)OCCO6)n4)cnn3n2)cc1 [GW818941],0%,9%,8%,17%,3%,0%,9%,5%,0%,0%,58%,100%,0%,21%,0%,2%,4%,12%,39%,28%
O=C(c1ccc(-c2cc(-c3c[nH]nc3-c3ccccn3)ccn2)cc1)N1CCCC1 [GW792479],0%,15%,12%,14%,30%,20%,0%,30%,0%,0%,0%,23%,30%,0%,0%,0%,0%,14%,14%,3%
Cl.Cn1ccc(-c2cccc(Nc3ccnc4cc(-c5nccs5)ccc34)c2)n1 [GW525701],0%,0%,12%,0%,0%,0%,8%,86%,0%,0%,23%,0%,54%,0%,7%,1%,14%,0%,0%,0%
Oc1ccc2ncnc(Nc3ccc(OCc4ccccc4)cc3)c2c1 [GI262866],22%,0%,0%,18%,2%,0%,11%,99.1%,0%,0%,34%,5%,0%,0%,0%,15%,0%,0%,24%,0%
